From PubChem BioAssay
HPGD block = HPGD (human) dehydrogenase inhibition; purified HPGD, NADH fluorescence kinetic, PGE2 substrate; Potency, µM, for inactives: top-dose activity change, negative = inhibition, usual class: inhibitors; actives 4.3% (n = 150,000); AID 894; active = well fitted inhibition curve with a large enough effect, not every such curve was filed as active; inconclusive = small, poorly fitted or top-dose-only effect, or another doubt; inactive = no such curve, though single readings can be large or run the other way
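20 nM HPGD preincubated 15 min at room temperature with compound in 50 mM Tris-HCl pH 8, 0.01% Tween 20. Started with 1 mM NAD+ and 30 uM prostaglandin E2; NADH fluorescence (360/450 nm) read 5 times over 30-s intervals, last minus first.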
NPSR antagonist = antagonists of human neuropeptide S receptor cAMP signaling; actives 1% (n = 220,000); Potency, µM (highest dose often 38.3 µM), for the others: top-dose activity change, negative = inhibition, usual class: inhibitors; AID 1461; CHO-NPSR cells, cAMP TR-FRET, antagonist mode; Q6W5P4; also: nearly all actives have a fitted effect of over 50% in size
Target sequence (Q6W5P4 whole entry, looked up): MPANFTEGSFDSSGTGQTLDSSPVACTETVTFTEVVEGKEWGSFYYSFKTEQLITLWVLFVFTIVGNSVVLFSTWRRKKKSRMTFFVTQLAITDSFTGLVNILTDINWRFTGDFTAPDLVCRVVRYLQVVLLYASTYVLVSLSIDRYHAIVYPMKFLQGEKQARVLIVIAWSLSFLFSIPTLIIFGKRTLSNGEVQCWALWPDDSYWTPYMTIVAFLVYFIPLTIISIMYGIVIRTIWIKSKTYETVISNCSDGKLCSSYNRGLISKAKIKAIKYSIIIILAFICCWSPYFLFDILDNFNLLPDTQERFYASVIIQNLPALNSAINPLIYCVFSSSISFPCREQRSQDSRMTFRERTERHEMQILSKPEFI
Tau FP inhib = inhibitors of human tau fibril formation. Potency, µM (doses to about 57.7 µM), inactives show top-dose activity, negative = inhibition, actives largely listed as inhibitors. P10636. actives 0.39% (n = 280,000). K18 P301L tau heparin fibrillization, Alexa594 FP, 6 h. AID 1468; also: nearly all actives have a fitted effect of over 55% in size
Target sequence (P10636 561-689 P618L limits assumed): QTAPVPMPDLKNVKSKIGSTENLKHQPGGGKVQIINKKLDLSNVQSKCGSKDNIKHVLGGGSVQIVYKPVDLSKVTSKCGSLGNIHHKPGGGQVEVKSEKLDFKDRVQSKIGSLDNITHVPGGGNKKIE
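FP of Alexa 594-tau after heparin (20 uM) induction. Substrate: human K18 P301L, 15 uM unlabeled, 0.24 uM labeled. Buffer 100 mM sodium acetate pH 7. 6 hr, 37 C.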
ALDH1A1 block = ALDH1A1 (human) enzyme inhibition; actives 7.3% (n = 220,000); Purified ALDH1A1, NADH fluorescence, propionaldehyde substrate; P00352; Potency, µM (top dose mostly 75.3 µM), inactives show at the top dose activity, negative = inhibition, actives largely listed as inhibitors; active = well fitted inhibition curve with a large enough effect, not every such curve was filed as active; inconclusive = small, poorly fitted or top-dose-only effect, or another doubt; inactive = no such curve, though single readings can be large or run the other way;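 also: plate controls were no enzyme wells and a reference inhibitor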
Tau fluor counter = counter-screen for tau fibril formation inhibitors. tau K18 P301L Alexa594 fluorescence, heparin fibrillization. Potency, µM (highest dose often 57.7 µM), without a hit: top-dose activity change, negative = decrease. actives 0.93% (n = 280,000). AID 1463; also: nearly all actives have a fitted effect of over 55% in size
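Human tau K18 P301L (15 uM unlabeled, 0.24 uM Alexa 594-labeled) in 100 mM sodium acetate pH 7 with 20 uM heparin, 6 hr at 37 C. ThT 30 uM added, 1 hr ambient; Alexa 594 FP and total fluorescence read at 555/632 nm.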
Tau fibril ThT = inhibitors of human tau fibril formation, thioflavin T binding; AID 1460; Potency, µM (titrated, usually from 57.4 µM), inactives show at the top dose activity, negative = inhibition, most hits filed as inhibitors; P10636; recombinant tau K18 P301L (four-repeat tau fragment), heparin-induced fibrillization, ThT fluorescence; actives 2.1% (n = 270,000); also: nearly all actives have a fitted effect of over 55% in size
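K18 P301L tau (15 uM + 0.24 uM Alexa 594-tagged), heparin 20 uM, NaOAc pH 7, 6 h 37 C; ThT 30 uM, 1 h RT, ex 450/em 510 nm.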
The depositor's hits bear a star; ? = inconclusive; . = no result given; [ ] = another dose, or the depositor's remark. In the library only some 9.5% were active in any assay of this set; here they are far more common. Unless noted, calls follow the shape of the dose curve; as a rule, active = well fitted curve in the direction sought with a large enough effect; inconclusive = small, poorly fitted or top-dose-only effect, or another doubt; inactive = no such curve, though single readings can be large; an effect the other way counts as inactive or inconclusive. Unless noted, % is scaled to controls: 0 for no effect and ±100 for the full control effect; potency is read from the fitted curve at half-maximal effect.

SMILES | HPGD block | NPSR antagonist | Tau FP inhib | ALDH1A1 block | Tau fluor counter | Tau fibril ThT
Nc1nnc(-c2cccc([N+](=O)[O-])c2)s1 | . | -21% | -2% | 3% | -14% | -18%
COc1cc(/C=C2\C(=O)NN(c3ccc(C)cc3)C2=O)cc([N+](=O)[O-])c1O | . | -56% | -4% | ? | ? | 13µM*
Cc1cc(/C=C2\NC(=S)N(C)C2=O)ccc1N1CCCC1 | . | ? | ? | ? | -28% | ?
COc1cc(/C=C2/S/C(=N/S(=O)(=O)c3ccccc3)NC2=O)c([N+](=O)[O-])cc1OC | 5µM* | -14%[46.1 µM] | ? | -3% | ? | 16µM*
Cc1cc(C)nc(-n2ncc3c2CC(c2ccccc2)CC3=O)n1 (centres undefined) | 28µM* | 0% | 1% | -23% | -4% | 1%
COc1ccc(NS(=O)(=O)c2cccs2)cn1 | . | 7% | -2% | 9% | 5% | 8%
Cn1cnc([N+](=O)[O-])c1Sc1nc(N)nc2c1ncn2[C@H]1C[C@H](O)[C@@H](CO)O1 | -8% | . | . | 5%[13.5 µM] | . | .
COc1ccccc1-n1c(=O)c2c3c(sc2n(C)c1=O)CN(C(C)=O)CC3 | . | . | -1% | . | 5% | 4%
O=C(Nc1ccc(Cl)cc1)Nc1cc(S(=O)(=O)N2CCOCC2)ccc1N1CCCC1 | ? | -5% | 1% | ? | ? | 1%
COc1ccc(NC(=O)CSc2ccc(F)cc2)cc1S(=O)(=O)N1CCCCC1 | -2% | -11% | -1% | 15µM* | -29% | -6%
COC(=O)c1ccc(OCC2c3cc(OC)c(OC)cc3CCN2C(=O)C(C)C)cc1 (centres undefined) | . | . | 7% | . | 5% | 7%
Oc1ccc(Nc2nc(-c3cccs3)cs2)cc1 | -17% | 3% | 2% | ? | 11µM*[quencher] | ?
Cc1nn(C)c(N)c1[N+](=O)[O-] | . | -8% | 6% | -2% | -6% | -4%
COc1cc(C(=O)NCC(c2ccc3c(c2)OCO3)N2CCOCC2)cc(OC)c1OC (centres undefined) | . | . | 8% | . | 1% | 0%
CC(C)NC(=O)CSc1nc(-c2cccs2)cc(-c2ccccc2)c1C#N | ? | 10µM* | 3% | ? | 3% | -1%
CC1=CC(C)(C)n2c(O)c(N=N)c3cc(C)cc1c32 | -8% | -9% | ? | -4% | ? | 28µM*
Cc1cc(S(=O)(=O)Nc2ccc(-c3ccc(N4CCCCCC4)nn3)cc2)c(C)cc1Cl | . | . | -8% | . | -17% | -12%
Cc1ccc2ccc(S(=O)(=O)n3nc(C)cc3C)cc2c1 | ? | -19%[46.1 µM] | 4% | 0.89µM* | -12% | -13%
CCCCOc1cccc(C(=O)N(Cc2cccs2)c2ccc(OC)cc2)c1 | . | . | 0% | . | -10% | -14%
Cc1n[nH]c(=S)n1/N=C/c1ccc(OCc2ccc(Cl)cc2Cl)cc1 | ? | -12% | -3% | -12% | -9% | ?
Cc1ccc(-c2nc(C=Nc3ccc(O)cc3)c(O)o2)cc1 | . | -27% | -4% | 10% | ? | ?
O=C(Nc1cccc(S(=O)(=O)N2CCOCC2)c1)C(c1ccccc1)N1CCCCC1 (centres undefined) | . | -10% | 6% | 7.1µM* | -5% | -3%
CC(=O)N/C(=C\c1ccccc1)C(=O)OCC(=O)N1CCCCCC1 | . | 10%[46.1 µM] | 1% | 11µM* | -1% | -3%
O=C(Cn1cnc([N+](=O)[O-])c1)Nc1cc(Oc2ccc(Cl)cc2Cl)cc([N+](=O)[O-])c1 | -11% | -9%[46.1 µM] | ? | -3% | 4.5µM*[quencher] | ?
COc1ccc(N2CCN(C(=O)CSc3c4c(nc5ccc(Cl)cc35)CCCC4)CC2)cc1 | . | . | -5% | . | ? | 14µM*
SMILES | HPGD block | NPSR antagonist | Tau FP inhib | ALDH1A1 block | Tau fluor counter | Tau fibril ThT
CSc1nnc(-c2ccccc2N=Cc2c(C)[nH]n(-c3ccc4ccccc4c3)c2=O)c(=O)[nH]1 | 18µM* | -16%[46.1 µM] | -3% | ? | -14% | 22µM*
c1csc(C(c2nnnn2C2CCCCC2)N2CCN(c3nc4ccccc4s3)CC2)c1 (centres undefined) | -4% | 1%[46.1 µM] | -2% | -9% | -9% | -7%
CCCCc1c(O)c2ccccc2[nH]c1=O | ? | -6%[46.1 µM] | -6% | ? | -3% | -2%
COc1ccccc1N1CCN(CCCCNS(=O)(=O)c2cccc3c(N(C)C)cccc23)CC1 | -15% | -2%[46.1 µM] | 10% | ? | -17% | ?
COc1cc(/C=N/NC(=O)CC23CC4CC(CC(C4)C2)C3)cc(Br)c1OCC(=O)N(C)C | -12% | -34% | 5% | ? | -2% | -15%
CCc1cccc(NCc2ccccc2-c2nnc(-c3ccccc3Cl)o2)c1 | . | . | -7% | . | -21% | -7%
COC(=O)c1c(-c2ccc(Cl)cc2)noc1N1CCN(c2ccc(F)cc2)CC1 | . | . | ? | . | -9% | -10%
CN(C)c1ccc(C2NCC(CCl)O2)cc1 (centres undefined) | -5% | 0%[46.1 µM] | 6% | 1.4µM* | -6% | -13%
CCc1ncc(/C=C2\C(=O)Nc3ccccc32)[nH]1 | . | 20%[7.67 µM] | -6% | . | -7% | 13µM*
O=[N+]([O-])c1ccc2nc(NCCCO)nc(-c3ccccc3)c2c1 | 14µM* | -7% | 1% | 1% | -6% | -3%
CCn1c(SCC(=O)Nc2ccc(C(C)=O)cc2)nc2nc3c(cc2c1=O)CCCC3 | -14% | -4%[46.1 µM] | ? | 0.89µM* | -4% | ?
O=C(CCc1ccccc1)NNC(=O)c1ccco1 | 28µM* | 3%[46.1 µM] | -1% | 8% | -1% | -8%
CCn1nc(C)c(NC(=O)CCSc2nc(-c3ccco3)cc(C(F)(F)F)n2)c1C | ? | 2%[46.1 µM] | -5% | 28µM* | 3% | 5%
Cc1nn(Cc2noc(C(=O)NCc3cccc(F)c3)n2)c(C)c1Br | . | . | 4% | . | -17% | -11%
COc1cc(/C=C2\SC(=O)N(Cc3ccc(F)cc3)C2=O)cc([N+](=O)[O-])c1O | . | -35% | 16% | 0.71µM* | -18% | 14µM*
CC(C)(C)Cc1nnc(NS(=O)(=O)Cc2ccccc2)s1 | -19% | -7%[46.1 µM] | -1% | 25µM* | 6% | 1%
Cc1ccc2[nH]cc(C(=O)NCc3cccs3)c(=O)c2c1 | -8% | -28%[46.1 µM] | 0% | 16µM* | -1% | 3%
COc1cc2c(cc1OC)[C@@H]1CC(=O)[C@@H](CC(C)C)CN1CC2 | ? | . | -16% | ? | -19% | ?
O=C(Nc1ccc(-c2nc3ccccc3o2)cc1)c1ccc(N2CCOCC2)c([N+](=O)[O-])c1 | -4% | ? | ? | -10% | ? | 2.8µM*
CC1CCCC(NC(=O)COC(=O)c2ccccc2Sc2ccccc2C#N)C1C (centres undefined) | -25% | ? | 3% | 14% | -6% | -1%
COC(=O)NC(c1ccc2ccccc2c1)C(C(C)=O)C(=O)OC (centres undefined) | . | . | 10%[11.6 µM] | -4%[13.5 µM] | -12%[11.6 µM] | -6%[11.5 µM]
NC(=O)c1sc(=S)n2c1[nH]c(=O)c1sccc12 | . | -21% | 1% | ? | -26% | 11µM*
Cc1cc(C)cc(OCc2nnc(SCC(=O)c3ccccc3)o2)c1 | 28µM* | -26%[46.1 µM] | -10% | -11% | ? | ?
